Screens deposited in PubChem BioAssay by National Center for Advancing Translational Sciences (NCATS).
AMA1 RON2 block: disrupts binding of P. falciparum AMA1 to RON2. AID 720542. 360,000 compounds, 0.2% hits. Potency, µM (doses to about 58.2 µM), actives largely listed as inhibitors. AlphaScreen AMA1-biotinylated RON2 peptide binding; note: nearly all actives have a fitted effect of over 45% in size
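AMA1 (3D7) with his tag at 25 nM final met compounds first, then biotinylated RON2 peptide at 25 nM; detection used donor plus acceptor beads, 10 µg/mL apiece, read by AlphaScreen after 30 min at room temperature.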
Pf growth 48h: inhibits P. falciparum growth in the first generation, 48 h; P. falciparum luciferase growth in erythrocytes, 48 h; Potency, µM (doses to about 28.7 µM), most hits filed as inhibitors; 310,000 compounds, 5.9% hits; AID 504832
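Firefly luciferase activity from engineered P. falciparum reports growth; inhibitors lower the luminescent signal. Cultures contained 2% hematocrit erythrocytes at 0.1% final parasitemia.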
Pf growth 96h: inhibits malaria parasite growth, 96 h. P. falciparum luciferase reporter growth, 96 h. Potency, µM (series often up to 28.7 µM), most hits filed as inhibitors. 320,000 compounds, 6.9% hits
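Compounds incubated with erythrocytes infected by luciferase-expressing P. falciparum (2% hematocrit, 0.05% parasitemia final) for 96 hours, 37 C in 5% CO2. Growth inhibition scored as decreased luciferase luminescence.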
HCV inh: blocks hepatitis C virus; Huh7.5.1 HCVcc-Cre infection, luciferase reporter, 44 h; Potency, µM (series often up to 41.8 µM), most hits filed as inhibitors; 340,000 compounds, 3.4% hits; AID 651820
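Luciferase read-out (15 sec integration) after a 15 min room-temperature substrate step quantifies HCVcc-Cre infection. Cells, 1,000 per well, had compound added 4 h post-plating, then virus at ~0.5 moi, and were cultured 44 h.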
Of the large screens only hits and unclear results are named; the others gave an inactive call. Most compounds without a hit are left out; they make up all but 11% or so of the library. Calls come from the whole dose curve; as a rule, active = well fitted curve in the direction sought with a large enough effect; inconclusive = small, poorly fitted or top-dose-only effect, or another doubt; inactive = no such curve, though single readings can be large; an effect the other way counts as inactive or inconclusive.

CCOc1cc2c(cc1OCC)CN(C(=O)c1cccc(S(=O)(=O)N3CCCC3)c1)CC2	Pf growth 48h inconclusive, Pf growth 96h 10µM, HCV inh 8.9µM
COc1ccc(C2C(C#N)=C(N)N(N(C)C)C3=C2C(=O)CCC3)cc1 (stereo not drawn)	Pf growth 96h 2.3µM
CCC1CN(C(=O)N2CCC(C(=O)NCc3ccc(C)o3)CC2)c2cc(C)ccc2O1 (stereo not drawn)	Pf growth 48h inconclusive, HCV inh inconclusive
CC(=O)c1ccc(NC(=S)NC(C)CCc2ccccc2)cc1 (stereo not drawn)	Pf growth 48h inconclusive, Pf growth 96h 9.3µM
C[C@@H]1C[C@H](Nc2ccccc2)c2ccccc2N1C(=O)c1cccnc1	HCV inh inconclusive
COc1ccc2[nH]c3c(c2c1)CCn1c-3nc2sc(C(=O)Nc3ccccc3)c(C)c2c1=O	none (no result: AMA1 RON2 block)
CCc1nn(-c2ccccc2)c2c1-c1cc(OC)c(OC)cc1C1(N2)C(=O)Nc2ccccc21 (stereo not drawn)	Pf growth 96h 2.62µM, HCV inh inconclusive (no result: Pf growth 48h)
Cc1ccc(S(=O)(=O)N2CCCCC2)cc1NC(=S)NC(=O)c1ccco1	Pf growth 48h inconclusive, Pf growth 96h 4.1µM, HCV inh inconclusive
COc1ccccc1NS(=O)(=O)c1ccc(C)c(NC(=O)c2ccc(S(=O)(=O)N3CCCCCC3)cc2)c1	Pf growth 48h inconclusive, Pf growth 96h inconclusive, HCV inh 7.94µM
COc1cccc(-c2nn(C)c3sc(C(=O)N4CCN(c5ccccn5)CC4)cc23)c1	AMA1 RON2 block inconclusive, Pf growth 48h inconclusive, Pf growth 96h inconclusive, HCV inh 10µM
CSc1nsc(SCC(=O)Nc2cccc(NC(C)=O)c2)n1	HCV inh inconclusive
O=C(CSc1nnc(-c2ccco2)o1)c1ccc[nH]1	HCV inh inconclusive
Cc1cccc(NC(=O)c2nc[nH]c2C(=O)N2CCc3ccccc3C2)c1	Pf growth 96h inconclusive
Cc1cccc(/C=C2\Sc3ccc(C(=O)N4CCC(C(N)=O)CC4)cc3N(C)C2=O)c1	Pf growth 48h inconclusive, Pf growth 96h inconclusive
O=C(c1cnn2c(-c3ccccc3)cc(-c3ccccc3)nc12)N1CCN(Cc2ccccc2)CC1	HCV inh inconclusive (no result: Pf growth 48h, Pf growth 96h)
O=C(Nc1ccc(N2CCCCC2)c(C(=O)O)c1)c1ccco1	Pf growth 96h inconclusive
CCNC(=S)Nc1cc2oc3ccccc3c2cc1OC	HCV inh 22µM
Cc1cccc(N2CCN(C(=O)CSCc3c(C)noc3C)CC2)c1C	HCV inh 4µM
Cc1noc(C)c1CSCC(=O)Nc1cc(C(F)(F)F)ccc1N1CCCCC1	Pf growth 48h 4.7µM, Pf growth 96h inconclusive, HCV inh inconclusive
CC(C)C(=O)Nc1cccc(COc2cccc(CN(Cc3ccccc3)C(=O)OC(C)(C)C)c2)c1	none (no result: Pf growth 48h, Pf growth 96h)
COc1cc2c(cc1NC(=S)Nc1cccc(C)c1)oc1ccccc12	HCV inh 8.9µM (no result: Pf growth 96h)
Cc1cc(NC(=O)C(C)SCC(=O)Nc2ccccc2C(C)(C)C)no1 (stereo not drawn)	Pf growth 48h 13µM, Pf growth 96h 15µM
COc1cc2c(cc1OC)C1(Nc3c-2c(-c2ccccc2)nn3-c2ccccc2)C(=O)Nc2ccccc21 (stereo not drawn)	HCV inh 12.6µM (no result: Pf growth 48h)
Cc1ccc2nc3c(cc(C(=O)NCc4ccco4)c(=N)n3C3CCCC3)c(=O)n2c1	Pf growth 96h inconclusive (no result: AMA1 RON2 block, HCV inh)
CCCCCCC(=O)N(O)C1CC(=O)N(c2ccc(C)cc2)C1=O (stereo not drawn)	Pf growth 96h inconclusive (no result: Pf growth 48h)
CCCn1c(N2CCN(CC(=O)c3c[nH]c4ccccc34)CC2)nc2c1c(=O)[nH]c(=O)n2C	Pf growth 48h 9.3µM, Pf growth 96h 0.74µM, HCV inh 13µM
O=C(CNC(=O)c1ccc(F)cc1)N/N=C/c1cccnc1	none
Cc1cccc(-c2nnc(-c3cccc(NC(=O)Cc4cccs4)c3)o2)c1	Pf growth 48h inconclusive, Pf growth 96h 10µM, HCV inh inconclusive
CC(C)c1ccc(NC2CCCN(C(=O)CCN3CCCCC3=O)C2)cc1 (stereo not drawn)	Pf growth 96h inconclusive
CC1CCN(S(=O)(=O)c2ccc3c(c2)CCN3C(=O)C2CCC2)CC1	Pf growth 96h inconclusive
O=C(O)/C=C/c1cccc2c1OCCO2	Pf growth 48h inconclusive
Cc1cc(Cl)ccc1OC(C)C(=O)Nc1ccc(C(=O)Nc2ccccc2C(=O)O)cc1 (stereo not drawn)	none
CC(C)(C)Sc1ccc([N+](=O)[O-])cc1C(=O)Nc1ccncc1	Pf growth 48h inconclusive, Pf growth 96h 0.928µM
CC(C)(C)c1ccc(/C=C(\C#N)C(=O)NC2CC2)cc1	HCV inh inconclusive (no result: Pf growth 48h, Pf growth 96h)
CC1Cc2ccccc2N1Cc1cccc([N+](=O)[O-])c1 (stereo not drawn)	AMA1 RON2 block 10µM
O=C(Nc1c[nH]c(=O)[nH]c1=O)c1ccccc1Cl	none
O=[N+]([O-])c1nccn1C1C=CC(O)C(CO)O1 (stereo not drawn)	none (no result: Pf growth 48h, Pf growth 96h, HCV inh)
COc1ccc(CCN(C)Cc2cccc3ccccc23)cc1OC	Pf growth 48h inconclusive
O=C(c1cccs1)[C@@H]1[C@@H]2C(=O)N(Cc3ccc4c(c3)OCO4)C(=O)[C@@H]2C2c3ccccc3C=CN21 (stereo partly drawn)	Pf growth 48h inconclusive, Pf growth 96h 10µM (no result: AMA1 RON2 block, HCV inh)
O=c1[nH]c2ccccc2c(O)c1O	Pf growth 48h 13µM, Pf growth 96h 10µM, HCV inh inconclusive
Cc1ccsc1CN(C)C(=O)CN1C(=O)NC2(CCCc3ccccc32)C1=O (stereo not drawn)	Pf growth 48h inconclusive, Pf growth 96h 12µM
COc1ccc(NC(=O)/C(C#N)=C/c2cccnc2)c(OC)c1	Pf growth 96h 1µM
O=C(NCCN1CCOCC1)c1ccc2c(c1)N(Cc1ccccc1F)C(=O)c1ccccc1S2(=O)=O	none
Cn1c(CS(=O)Cc2c(Cl)cccc2Cl)nnc1SCc1c(Cl)cccc1Cl (stereo not drawn)	Pf growth 48h inconclusive, Pf growth 96h 4.65µM
CCC(C)(C)n1nnnc1C(c1cc2cc(C)ccc2[nH]c1=O)N1CCCc2ccccc21 (stereo not drawn)	Pf growth 96h inconclusive (no result: Pf growth 48h)
C/C(CC(=O)Nc1ccc(F)cc1)=N\NC(=O)COc1ccccc1	none
COc1ccc(-n2c(N)c(-c3nc4ccccc4n3C)sc2=S)cc1	Pf growth 48h 0.93µM
COc1cccc(NC(=O)CN(C)C(=O)c2cc(C)oc2C)c1	none
CCOC(=O)N1CCN(C(=O)COC(=O)C2CCN(S(=O)(=O)c3c(Cl)cccc3Cl)CC2)CC1	Pf growth 48h inconclusive
CCOC(=O)c1ccc(-n2cnc(-c3ccc([N+](=O)[O-])cc3)c2)cc1	none (no result: Pf growth 48h, Pf growth 96h, HCV inh)
CCCCn1c(-c2ccco2)nc2oc3ccccc3c(=O)c2c1=O	Pf growth 48h inconclusive, Pf growth 96h 9.3µM
CCOC(=O)N1CCC(NC(=O)c2cccn3c(=O)c4cc(Br)ccc4nc23)CC1	Pf growth 48h 2.6µM
CC(=O)c1c(O)c2ccccc2n(Cc2ccccc2)c1=O	Pf growth 48h inconclusive, Pf growth 96h 13.1µM
COc1ccc(-c2cc(C(=O)O)c3c(C)nn(-c4ccccn4)c3n2)cc1	none
CC[C@@H]1C=C(C(=O)O)[C@H](c2ccc3c(c2)OCO3)N1S(=O)(=O)c1ccc(C)cc1	HCV inh 32µM (no result: Pf growth 48h, Pf growth 96h)
COC(=O)C1(O)CC(C(C)C)=NN1C(=O)c1ccccc1 (stereo not drawn)	none
COc1ccc(NC2CCCN(C(=O)CCCn3cncn3)C2)cc1OC (stereo not drawn)	Pf growth 96h 2.62µM
CCCNC(=O)c1ccc(N2CCC3(CC2)CC(c2cccc(Br)c2)=NO3)c(N)c1	AMA1 RON2 block inconclusive, Pf growth 48h 11.7µM, Pf growth 96h inconclusive, HCV inh inconclusive
